In PubChem BioAssay:
The list shows a part of the results. Calls of active or inactive are those of the source.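 The calls were made as follows, unless noted: active = mean inhibition above about 50% in the one-dose retest (limit read from the data); inactive = the rest.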

Columns and labels:
[1] = biological target: Sentrin-specific protease 8 (Homo sapiens) (UniProt Q96LD8); experiment: SENP8 protease inhibitors, retest, confirmation, biochemical, luminescence, single concentration (AID 488912;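 active = mean inhibition across replicates above about 50%, limit read from the data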); conditions: Recombinant SENP8, Z-RLRGG-aminoluciferin luminescence, 60 min; at 12.5 µM; active compounds read high
[2] = biological target: Sentrin-specific protease 6 (Homo sapiens) (UniProt Q9GZR1); experiment: SENP6 protease inhibitors, confirmation, biochemical, luminescence, single concentration (AID 488915); conditions: recombinant SENP6, Z-RLRGG-aminoluciferin luminescence; at 12.5 µM; active compounds read high
[3] = biological target: Sentrin-specific protease 7 (Homo sapiens) (UniProt Q9BQF6); experiment: SENP7 protease inhibitors, retest, confirmation, biochemical, luminescence, single concentration (AID 488917); conditions: recombinant SENP7, Z-RLRGG-aminoluciferin luminescence, 40 min; at 12.5 µM; active compounds read high
Caspase-3 (Homo sapiens) = Caspase-3 (Homo sapiens) (UniProt P42574); experiment: caspase-3 protease inhibitors, confirmation, selectivity assay for SENP inhibitor project, biochemical, single concentration (AID 488918;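 active = mean inhibition above about 50%, limit read from the data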;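 also: plate controls were enzyme with DMSO for no effect and wells without caspase-3 for full effect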); conditions: purified caspase-3, Z-DEVD-aminoluciferin luminescence, 60 min; at 12.5 µM; active compounds read high
[4] = luciferase luminescence interference by compounds, confirmation, artefact control for SENP inhibitor project, biochemical, single concentration, SENP8 reaction pre-completed (AID 488919;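 active = mean inhibition above about 50% when retested at one dose, limit read from the data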;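 also: plate controls were DMSO wells with completed reaction for no effect and substrate without enzyme for full effect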); conditions: Pre-incubated SENP8/Z-RLRGG-aminoluciferin, at 12.5 µM, active compounds read high

Sequence of Sentrin-specific protease 7 (Homo sapiens) (Q9BQF6 706-1050 limits assumed): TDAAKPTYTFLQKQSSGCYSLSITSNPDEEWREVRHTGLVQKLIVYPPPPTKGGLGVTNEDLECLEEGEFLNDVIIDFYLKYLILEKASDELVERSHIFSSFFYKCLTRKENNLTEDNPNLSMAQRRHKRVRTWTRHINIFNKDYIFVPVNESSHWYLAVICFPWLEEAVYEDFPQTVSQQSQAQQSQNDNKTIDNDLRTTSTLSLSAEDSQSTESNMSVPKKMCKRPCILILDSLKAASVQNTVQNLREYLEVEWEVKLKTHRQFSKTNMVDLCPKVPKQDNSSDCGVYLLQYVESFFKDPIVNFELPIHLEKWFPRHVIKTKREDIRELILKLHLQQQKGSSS
Sequence of Sentrin-specific protease 6 (Homo sapiens) (Q9GZR1 628-1112 limits assumed): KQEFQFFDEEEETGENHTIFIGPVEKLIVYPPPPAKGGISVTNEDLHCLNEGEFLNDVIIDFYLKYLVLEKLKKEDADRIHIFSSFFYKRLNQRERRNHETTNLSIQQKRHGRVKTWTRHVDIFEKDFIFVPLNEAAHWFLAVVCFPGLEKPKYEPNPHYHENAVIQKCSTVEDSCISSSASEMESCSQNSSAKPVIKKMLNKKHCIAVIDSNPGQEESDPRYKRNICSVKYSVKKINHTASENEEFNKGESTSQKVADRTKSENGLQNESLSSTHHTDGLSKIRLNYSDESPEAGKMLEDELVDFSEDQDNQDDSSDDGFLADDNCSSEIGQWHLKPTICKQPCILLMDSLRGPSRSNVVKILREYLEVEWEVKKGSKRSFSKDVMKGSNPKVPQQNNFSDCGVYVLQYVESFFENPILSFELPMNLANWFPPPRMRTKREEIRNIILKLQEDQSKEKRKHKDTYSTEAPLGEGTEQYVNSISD
Sequence of Caspase-3 (Homo sapiens) (P42574 28-227 limits assumed): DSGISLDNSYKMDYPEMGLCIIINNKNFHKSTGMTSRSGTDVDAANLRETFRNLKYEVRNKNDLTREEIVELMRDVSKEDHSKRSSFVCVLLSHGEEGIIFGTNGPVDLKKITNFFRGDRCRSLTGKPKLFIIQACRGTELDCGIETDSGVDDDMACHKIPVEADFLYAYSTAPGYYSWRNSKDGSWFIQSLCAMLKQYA
Sequence of Sentrin-specific protease 8 (Homo sapiens) (Q96LD8 whole entry, looked up): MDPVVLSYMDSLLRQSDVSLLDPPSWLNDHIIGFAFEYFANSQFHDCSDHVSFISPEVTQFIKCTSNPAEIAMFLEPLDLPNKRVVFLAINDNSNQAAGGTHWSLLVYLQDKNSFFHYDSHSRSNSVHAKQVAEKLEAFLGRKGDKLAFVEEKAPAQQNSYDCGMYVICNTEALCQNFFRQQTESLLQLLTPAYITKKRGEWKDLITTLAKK

SMILES	inhibition [1]	inhibition [2]	inhibition [3]	inhibition (Caspase-3 (Homo sapiens))	inhibition [4]
CC(=O)Oc1ccc2c(c1)C(=O)c1ccccc1C2=O	38.1% (inactive)	43.9% (inactive)	67.4% (active)	57.6% (active)	25.6% (inactive)
COc1ccc(NC(=O)Nc2cccc3cccnc23)cc1	86.4% (active)	85.6% (active)	97.2% (active)	70.7% (active)	78.5% (active)
Cc1cc(C(=O)N/N=C/c2ccc(N3CCOCC3)cc2)c(C)o1	86.9% (active)	86.6% (active)	98.6% (active)	95.4% (active)	49.9% (inactive)
O=C(Nc1cc2ccccc2oc1=O)C1CCCCC1	8.2% (inactive)	4.9% (inactive)	19.1% (inactive)	20.1% (inactive)	3.7% (inactive)
O=c1[nH]c(/C=C/c2cccc(Br)c2)nc2ccccc12	2.7% (inactive)	1.4% (inactive)	12.3% (inactive)	17.6% (inactive)	1% (inactive)
N=c1c2c3c(sc2nc2n1CCCCC2)CCCC3	10.9% (inactive)	8.4% (inactive)	10.6% (inactive)	11.1% (inactive)	11.6% (inactive)
O=C(N/N=C/c1cccnc1)c1cc2ccccc2cc1O	25.3% (inactive)	22.6% (inactive)	72.3% (active)	61.6% (active)	53.8% (active)
O=C(Nc1ccccc1)c1ccc(NC(=O)c2cccs2)cc1	-8.2% (inactive)	-4.8% (inactive)	0.7% (inactive)	38.2% (inactive)	-1.7% (inactive)
CCOc1ccc(N/C=C/C(=O)c2ccccc2)cc1	10.5% (inactive)	94.9% (active)	63.3% (active)	81.1% (active)	19.3% (inactive)
Nc1ncc(-c2cc3ccccc3oc2=O)s1	92.7% (active)	92.8% (active)	102% (active)	94.6% (active)	91.7% (active)
CCc1ccc(C(=O)COC(=O)c2ccco2)cc1	62.7% (active)	62% (active)	83.3% (active)	74.5% (active)	68% (active)
CC(=O)Oc1ccc2c(=O)oc(-c3ccc([N+](=O)[O-])cc3)nc2c1	-6.1% (inactive)	-1.5% (inactive)	-2.9% (inactive)	-2.9% (inactive)	-4.7% (inactive)
O=C(Nc1ccc(C2CC2(Cl)Cl)cc1)c1cccc([N+](=O)[O-])c1 (stereo not given)	57.6% (active)	60.1% (active)	87.5% (active)	36.1% (inactive)	29.5% (inactive)
O=C(Nc1ccc2c(c1)CCC2)c1cccc(S(=O)(=O)Nc2ccccc2Cl)c1	44% (inactive)	40.3% (inactive)	50.8% (active)	13.2% (inactive)	4.6% (inactive)
FC(F)(F)c1ccnc(Oc2ccc(C3=NCCS3)cc2)c1	36.3% (inactive)	42.8% (inactive)	53.1% (active)	29.9% (inactive)	17% (inactive)
COCn1c(COc2ccccc2)nc2ccccc21	39.7% (inactive)	39.5% (inactive)	76.4% (active)	74.2% (active)	56% (active)
CCOC(=O)c1sc(NC(=O)c2ccncc2)nc1C	0.5% (inactive)	74.8% (active)	90.8% (active)	84.4% (active)	20% (inactive)
CC(C)Cc1cc(C(=O)Nc2cc(Br)ccc2O)no1	6% (inactive)	21.4% (inactive)	28.9% (inactive)	15.4% (inactive)	7.1% (inactive)
O=C(COc1ccc2oc3c(c2c1)CCCC3)Nc1ccccn1	4.9% (inactive)	12.8% (inactive)	11.9% (inactive)	24.7% (inactive)	4.6% (inactive)
Cc1ccc(C(=O)O/N=C(\N)c2ccccn2)cc1Cl	38.5% (inactive)	81.3% (active)	27.2% (inactive)	53.7% (active)	50.2% (active)
O=c1c2ccccc2ncn1/N=C/c1ccccc1	2.5% (inactive)	80.2% (active)	97% (active)	86.6% (active)	69% (active)
O=C(Nc1sc2c(c1C(=O)O)CCC2)c1ccccc1F	94.5% (active)	96.2% (active)	102% (active)	96.3% (active)	94.5% (active)
CCOc1ccc(C(=O)Nc2cccc(SC)c2)cc1	-21.9% (inactive)	80.1% (active)	96.7% (active)	76.3% (active)	85.8% (active)
N/C(=N\OC(=O)c1ccc2c(c1)OCO2)c1ccc(Br)cc1	-7.4% (inactive)	15.2% (inactive)	11.9% (inactive)	17.8% (inactive)	3.3% (inactive)
COc1ccc(C(=O)Nc2ccc(C3(C#N)CCCC3)cc2)cc1OC	93% (active)	93.6% (active)	101% (active)	91.9% (active)	83.2% (active)
Oc1cccc2ccc(/C=C/c3ccc(Br)s3)nc12	31.2% (inactive)	63.9% (active)	52.2% (active)	59.9% (active)	9.6% (inactive)

SMILES	inhibition [1]	inhibition [2]	inhibition [3]	inhibition (Caspase-3 (Homo sapiens))	inhibition [4]
Cc1ccc(-n2ncc3c(Nc4cccc(C(=O)O)c4)ncnc32)cc1	93.9% (active)	98.1% (active)	102% (active)	44.3% (inactive)	83.5% (active)
O=C(Nc1ccc(F)cc1)c1cc2c(s1)CCCC2	93.3% (active)	93.7% (active)	101% (active)	84% (active)	84.2% (active)
CCC(=O)NC(Nc1cc(C)ccn1)(C(F)(F)F)C(F)(F)F	-4.5% (inactive)	-2.4% (inactive)	-0.5% (inactive)	8.4% (inactive)	4.2% (inactive)
Cc1cccc(-c2noc(-c3ccc(F)cc3)n2)c1	63.5% (active)	69.8% (active)	89.5% (active)	80.6% (active)	61.4% (active)
O=C(Nc1nnc(C2CC2)s1)c1ccccn1	49.3% (inactive)	49.2% (inactive)	82.6% (active)	83.6% (active)	59.4% (active)
COc1ccc2nc(Nc3nc4cc5c(cc4s3)OCCO5)sc2c1	20.4% (inactive)	63% (active)	71.6% (active)	31.8% (inactive)	24.3% (inactive)
CSc1ccccc1NC(=O)c1cc(C2CC2)on1	34.7% (inactive)	28.3% (inactive)	62.8% (active)	41.1% (inactive)	40% (inactive)
Cc1cccc(OCC(=O)Nc2ccccc2F)c1	20.8% (inactive)	30.1% (inactive)	72.8% (active)	62.7% (active)	35.2% (inactive)
O=c1[nH]c(CCl)nc2cc(-c3ccc(Cl)cc3)sc12	25.3% (inactive)	45.5% (inactive)	19.6% (inactive)	28.2% (inactive)	9.5% (inactive)
Cc1nonc1C(=O)N/N=C/c1ccc(O)cc1	99.5% (active)	101% (active)	103% (active)	99.4% (active)	66.2% (active)
Cc1ccccc1C(=O)Nc1ccc(N2CCCCCC2)cc1	73.8% (active)	72.6% (active)	91.7% (active)	67.2% (active)	51.9% (active)
Oc1ccc(N=Nc2nccs2)c(O)c1	82.3% (active)	80.3% (active)	93.9% (active)	90.8% (active)	82.8% (active)
C/C(=C\C(=O)c1ccccc1)Nc1cccc(O)c1	43.1% (inactive)	47.3% (inactive)	82.2% (active)	39.4% (inactive)	66.4% (active)
COc1ccccc1-c1nnc(-c2ccc(F)cc2)o1	33.8% (inactive)	38.6% (inactive)	73.8% (active)	66.2% (active)	60.3% (active)
Cc1ccc(F)c(NC(=O)CCc2ccccc2)c1	36.4% (inactive)	30.4% (inactive)	68.6% (active)	60.7% (active)	44.8% (inactive)
CCN1CC=C2C(C#N)=C(N)C(C#N)(C#N)[C@H](c3ccoc3)[C@H]2C1	-12.3% (inactive)	-5.5% (inactive)	-13.6% (inactive)	1.7% (inactive)	-10.5% (inactive)
CCOC(=O)c1cccc(NC(=O)c2ccc(F)cc2F)c1	54% (active)	48.2% (inactive)	75.9% (active)	67.9% (active)	59.7% (active)
Brc1ccc2nc(N3CCCC3)sc2c1	83.5% (active)	95.8% (active)	102% (active)	81.3% (active)	38.6% (inactive)
COc1ccccc1NC(=O)c1ccc(N2CC3CC(C2)c2cccc(=O)n2C3)c(NC(=O)c2cccnc2)c1 (stereo not given)	8.2% (inactive)	5.2% (inactive)	12.1% (inactive)	8.9% (inactive)	3.7% (inactive)
Fc1ccc2nc(N3CCCCC3)sc2c1	7.7% (inactive)	78.8% (active)	97.3% (active)	80.5% (active)	18.4% (inactive)
COc1ccc(C(=O)Nc2ccccc2C(=O)N/N=C/c2ccccc2OC)cc1	4% (inactive)	43.4% (inactive)	52.6% (active)	83.9% (active)	15.2% (inactive)
Cc1ccc(S(=O)(=O)Nc2nc3ccccc3nc2N2CCc3ccccc3C2)cc1	-9.3% (inactive)	-1.3% (inactive)	-5.2% (inactive)	4.5% (inactive)	4.3% (inactive)
O=C(Nc1nnc(SCc2ccccc2)s1)c1ccco1	6.7% (inactive)	40.5% (inactive)	23.6% (inactive)	61.1% (active)	13.1% (inactive)
COc1cc(C#Cc2ccc3cc(CCCO)oc(=O)c3c2)cc(OC)c1	56.9% (active)	72.2% (active)	86.6% (active)	42.7% (inactive)	15.2% (inactive)
Cc1ccn2cc(-c3nonc3C)cc2c1	47.6% (inactive)	77% (active)	95.7% (active)	73.7% (active)	33% (inactive)
